Tg IFNy HTS = T. gondii growth inhibition with IFN-gamma, primary screen, cell-based; Toxoplasma gondii growth in IFN-gamma-treated host cells; stronger effect = lower value; activity change, negative = inhibition, % (no concentration beside the values); 69,000 tested, 3.8% active; in the data active means activity change below about -70%, passing the limit was not always enough;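 further: host cells are HeLa cells infected with Toxoplasma gondii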
An asterisk follows results filed as active. The full list was thinned out, with hits kept by preference.

SMILES	Tg IFNy HTS
CN(C)CC/C=C1/c2ccccc2COc2ccccc21	16
COCc1ccc(C(=O)NC2CCCc3c2cnn3C)o1 (stereo unspecified)	-10
CCOc1cc(CCC(=O)Nc2n[nH]c(CC)n2)on1	39
COCc1nnc(NC(=O)c2cc(-c3cccnc3)nc3c(C)cccc23)s1	-2
CCCCOc1ccc(C(=O)NCCc2csc(-c3ccc(OC)cc3)n2)cc1	-110*
Cc1cccc(CN2CC[C@@H]3OCCN(C(=O)c4ccco4)[C@@H]3C2)n1	-42
CC1CCN(S(=O)(=O)c2ccc3c(c2)CCC(=O)N3CC(=O)Nc2ccc3c(c2)OCCO3)CC1	-88*
Cc1ccc2c(n1)N(C)CCN(S(=O)(=O)c1ccc(C)c(F)c1)C2	7
CC1CNC(=O)CCN1C(=O)c1cn2cc(Cl)ccc2n1 (stereo unspecified)	-31
Cc1cccc(Nc2nc(C(=O)Nc3c(C)cccc3C)nc3ccccc23)c1	-70*
C[C@@H]1O[C@@H](Oc2c(-c3cc(O)c(O)c(O)c3)oc3cc(O)cc(O)c3c2=O)[C@@H](O)[C@H](O)[C@H]1O	-8
Cc1ccc(OCCN(C)Cc2nc(-c3cccc(Cl)c3)no2)cc1	4
O=C(CSc1n[nH]c(=O)n1-c1ccccc1C(F)(F)F)c1ccc(F)cc1	-29
Cc1cccc(CN2CCN(Cc3cc4cc(F)ccc4n3C)CC2)c1	-69
CCc1nccc(-c2c(-c3ccccc3)ncn2CCN2CCOCC2)n1	-80*
CCC(=O)N1CCc2c([nH]c3ccccc23)C12C(=O)Nc1ccc(Br)cc12 (stereo unspecified)	-48
CCOC(=O)c1cnn(C)c1NS(=O)(=O)c1ccc(Cl)cc1	-62
Cc1nc(CN2C(=O)C[C@@H]3[C@@H]2CCN3C(=O)c2ccoc2C)cs1	-3
CN(C)CCN1CCC2(CC1)CC(NCc1cccs1)c1ccccc12 (stereo unspecified)	-35
Clc1ccc(-c2nc(NC3CCCC3)c3ccccc3n2)cc1	55
COc1ccc(OC)c(C2CC(=O)Nc3sc4c(C)c(C#N)c(N)nc4c32)c1 (stereo unspecified)	-44
O=C(CN1CCOC(C(F)(F)F)C1)N1CCCCC1 (stereo unspecified)	-10
Cc1nc(-c2cn(C(C)C)c3ncccc23)sc1C(=O)N1CCCC(C)C1 (stereo unspecified)	-117*
CN1C(=O)c2cc(NC(=O)Cc3cccs3)ccc2OC[C@H]2O[C@@H](CC(=O)NCC3CCCCC3)CC[C@@H]21	-23
CC(C)Cc1cc(C(=O)N(C)Cc2n[nH]c3c2CCCC3)n(C)n1	-14
SMILES	Tg IFNy HTS
OC1(CN2CCCC2)CCN(C2CCC3(CCNCC3)CC2)CC1	7
Clc1cc2c(cc1-c1nccn1-c1ccc(Oc3nn[nH]n3)cc1)OCO2	2
Cc1cccc2cc(CO)c(-c3ccc(C(C)N4CCOCC4)cc3)nc12 (stereo unspecified)	-22
CN(C(=O)CSc1ccc(C(F)(F)F)cn1)c1c2c(nn1C)CCCC2	-26
O=C(NC1CCCCCC1)c1nc(N2CCCC2)c2ccccc2n1	-58
CC(C)NC(=O)CSc1nnc(N)s1	40
Cc1noc(C)c1CN1CCc2cc(C(=O)N(C)C)c(NCC(C)C)nc2CC1	15
CCC(C)[C@H]1O[C@]2(C=C[C@@H]1C)C[C@@H]1C[C@@H](C/C=C(\C)[C@@H](OC3C[C@H](OC)C(O[C@H]4C[C@H](OC)[C@@H](NC(C)=O)[C@H](C)O4)[C@H](C)O3)[C@@H](C)/C=C/C=C3\CO[C@@H]4[C@H](O)C(C)=C[C@@H](C(=O)O1)[C@]34O)O2 (stereo partly specified)	13
CCN1CCN(C(=O)c2cn[nH]c2C)CC(Cc2ccc(-c3cccs3)cc2)C1=O (stereo unspecified)	-19
CCOC(=O)C1CN(S(=O)(=O)c2ccc(C)cc2)c2ccccc2O1 (stereo unspecified)	43
COc1ccc(CN2C(=O)N(C)C3(CCN(Cc4nc(-c5ccccc5)cs4)CC3)C2=O)cc1	-25
CNC(=O)c1ccccc1Nc1nc(Nc2ccc3c(c2OC)CCC[C@H](N2CCN(CCO)CC2)C3)ncc1Cl	-75*
CCOC(=O)C1c2ccccc2Oc2ccccc21	23
Cc1cccc(C2(O)C(=O)N(Cc3nc(-c4ccccc4)oc3C)c3ccccc32)c1 (stereo unspecified)	-36
Cc1ccc(NC(=O)Nc2ccc(C#N)cc2)cc1Cl	-71*
CCOC(=O)c1nc(NCc2ccc3c(c2)OCO3)c2ccccc2n1	9
C=CCn1c(SCC(=O)OCC)nc2sc3c(c2c1=O)CC(C)(C)OC3	-7
CC1CCN(S(=O)(=O)c2ccc3c(ccc(=O)n3CC(=O)Nc3ccc(F)c(Cl)c3)c2)CC1	-66
CN(C)C(=O)N1CCC2(CCC2NS(=O)(=O)c2ccccc2)CC1 (stereo unspecified)	-4
COc1ccc(-c2nc3c(s2)CN(S(=O)(=O)c2ccc(OC)c(OC)c2)CC3)cc1	-16
COc1ccc(NC(=S)NCCSc2ccc(Cl)cc2)cc1	-42
CN(Cc1ccc(-n2cccn2)cc1)Cc1cnc(N(C)C)nc1	5
O=C1CC(Sc2ccc(Cl)cc2)C(=O)N1c1cc(F)c(Br)cc1F (stereo unspecified)	-85*
Cc1cccc(-c2nnc(-c3nc(NCCCN4CCCC4=O)c4ccccc4n3)o2)c1	441
CC(C)OCc1ccc(C(=O)N2CCN(C(c3ccccc3)c3nccn3C)CC2)o1 (stereo unspecified)	-1

Compound activity as filed in PubChem BioAssay.
